esBAF inh: SWI/SNF esBAF complex inhibition; mouse ES cells, Bmi1-luciferase knock-in reporter, 24 h; 100% = twice the neutral-well signal; reporter increase, % at 12.5 µM; 350,000 compounds, 2% hits; AID 602393; in the data active = activation above about 40%; inconclusive = no clear call, values can overlap the other calls;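 note: a rise in the Bmi1 reporter signal indicates esBAF inhibition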
SMARCA2 activ: SMARCA2 function activation, primary screen; AID 652017; MG213 cells, MMTV-luciferase reporter, dexamethasone, overnight; 370,000 compounds, 1% hits; activation, % at 9.1 µM; in the data active = activation above about 7.8%
Jurkat NFkB inh: inhibitors of the PMA/ionomycin-induced NF-kB reporter in Jurkat cells. PMA/ionomycin-induced NF-kB luciferase reporter, luminescence. inhibition, % at 4 µM. 330,000 compounds, 0.53% hits; in the data active = inhibition above about 50%
Gli-Sufu block: blocks Gli-Sufu signaling in a luciferase reporter; inhibition, % at 5 µM; Sufu-KO-LIGHT fibroblasts, Gli luciferase reporter luminescence; AID 588413; 340,000 compounds, 0.74% hits;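 active = inhibition above about 55%, limit read from the data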
697 NFkB inh: lowers PMA/ionomycin-induced NF-kB signal in 697 B cells. AID 435022. 330,000 compounds, 0.33% hits. 697 B-cell NF-kB luciferase reporter, 16 h. inhibition, % at 4 µM; in the data active = inhibition above about 35%
Numbers stand for hits; - = inactive; ? = inconclusive; . = no result given. An excerpt weighted towards active compounds, which were near 3.3% of everything screened.

SMILES | esBAF inh | SMARCA2 activ | Jurkat NFkB inh | Gli-Sufu block | 697 NFkB inh
CC(=O)Nc1cccc(C(=O)OCC(=O)c2ccccc2Cl)c1 | . | - | - | - | -
CC1C=NC(S(=O)(=O)N2CC[C@@H]3[C@@H](CO)N(C)c4ccc(-c5ccccc5)cc4[C@@H]32)=N1 (stereo partly drawn) | - | . | . | . | .
Cc1cccc(-n2ncc3c(NCc4ccco4)ncnc32)c1 | 81.6 | - | - | - | -
COc1cccc(OC)c1-c1nn2c(-c3ccco3)nnc2s1 | 54.3 | - | - | - | -
COCC#Cc1ccc2c(c1)O[C@H](CN(C)Cc1ccccc1)[C@@H](C)CN([C@H](C)CO)S2(=O)=O | - | . | . | . | .
COc1ccc(C(=O)Nc2ccc(Cl)cn2)cc1Cl | 68.8 | - | - | - | -
O=C(Cc1ccc(Cl)cc1)NC1CCCCCC1 | 54.3 | - | - | - | -
Cc1ccccc1-c1cnc2c(c1)C(=O)N([C@H](C)CO)C[C@H](C)[C@@H](CN(C)CC1CCOCC1)O2 | - | . | . | . | .
c1ccc(-c2nnsc2Sc2ccccn2)cc1 | 54 | - | - | - | -
CCc1ccc(NC(=O)c2cnc3n(c2=O)CCS3)cc1 | 61 | - | - | - | -
CC(Sc1nc2ccccc2s1)C(=O)NCc1ccc2c(c1)OCO2 (stereo not drawn) | 52 | - | - | - | -
COCCNC(=O)CSc1nc2ccc(N3CCOCC3)cc2c(=O)n1Cc1ccc(OC)cc1 | 78 | - | - | - | -
CCCC#Cc1ccc2c(c1)O[C@@H](CN(C)C(=O)Nc1ccccc1F)[C@H](C)CN([C@@H](C)CO)S2(=O)=O | - | . | . | . | .
C[C@@H]1CN([C@H](C)CO)C(=O)c2cc(NS(=O)(=O)c3cn(C)cn3)ccc2O[C@@H]1CN(C)Cc1ccc2c(c1)OCO2 | - | . | . | . | .
Clc1ccc(OCCn2cnc3ccccc32)c(Cl)c1 | 71 | - | - | - | -
CC1CCCC(C)N1C(=O)c1cc(-c2cccs2)on1 (stereo not drawn) | 48 | - | - | - | -
O=C1c2ccccc2/C(=C\c2ccc3[nH]ccc3c2)N1c1ccccc1 | 45 | - | - | - | -
C[C@H]1CN([C@@H](C)CO)C(=O)c2cc(NC(=O)C3CC3)ccc2O[C@@H]1CN(C)Cc1ccncc1 | - | . | . | . | .
O=C(Nc1cccn2ncnc12)c1ccc(Cl)cc1 | - | - | - | - | -
Cc1cc(C)cc(-n2ncc3c2CCCC3NC(=O)C2(C(N)=O)CC2)c1 (stereo not drawn) | - | - | - | - | -
CC(=O)Nc1cc2oc3ccccc3c2cc1[N+](=O)[O-] | ? | - | . | - | .
Cc1nc2ccc(NC(=O)CCC3CCCC3)cc2s1 | 50 | - | - | - | -
NS(=O)(=O)c1ccc(NN=C2CCCCC2)c([N+](=O)[O-])c1 | . | 7.8 | - | - | -
CC(C)C(=O)Nc1ccc(Nc2ccccc2)cc1 | - | - | - | - | -
Cc1nn2c(-c3ccc(Cl)cc3)ccnc2c1-c1ccccc1 | 57.0 | - | . | - | .
SMILES | esBAF inh | SMARCA2 activ | Jurkat NFkB inh | Gli-Sufu block | 697 NFkB inh
COc1ccc(CN(C)C[C@@H]2Oc3c(NS(=O)(=O)c4ccc(F)cc4)cccc3C(=O)N([C@@H](C)CO)C[C@H]2C)cc1 | - | . | . | . | .
Cc1[nH]c2ccccc2c(=O)c1CN(C)Cc1ccccc1 | 57 | - | - | - | -
O=C(Nc1ccc(NC(=O)C2CCCCC2)cn1)c1ccco1 | - | - | - | - | -
CCC(c1c(C)n(C)n(-c2ccccc2)c1=O)c1c(C)n(C)n(-c2ccccc2)c1=O | - | - | - | - | -
COc1ccc(CC(=O)O/N=C(\N)c2ccc(OC)cc2)cc1 | . | - | - | - | -
COc1ccc(C(=O)O/N=C(\N)c2ccc(OC)c(OC)c2)cc1 | - | - | - | - | -
Cc1cccc(NC(=O)CSc2nccn2Cc2ccco2)c1 | 44 | - | - | - | -
O=C(Cc1ccccc1)N1CC[C@H]2[C@H](CO)Nc3ccc(-c4ccccc4)cc3[C@H]21 | - | . | . | . | .
NC(N)=NC(=S)Nc1ccc(Cl)cc1 | 47 | - | . | - | .
CN(C)S(=O)(=O)Oc1cccc(C(=O)Nc2ccccc2Cl)c1 | 72.1 | - | - | - | -
c1ccc(C2Oc3ccccc3C3CC(c4cccs4)=NN32)cc1 (stereo not drawn) | 85 | - | - | - | -
CN(C)c1cccc(NC(=O)c2cccc3c(-c4ccc(F)c(F)c4)coc23)c1 | 41 | - | . | . | .
O=C(N/N=C/c1ccccc1Cl)c1cccc(F)c1 | 53 | - | - | - | -
COc1ccc(-c2nc(SC)n(S(=O)(=O)c3ccccc3)n2)cc1 | 52.8 | - | - | - | -
C=CCNc1nc(-c2ccc(OC)cc2OC)cs1 | 55 | - | - | - | -
CCCCOC(=O)Nc1ccc(C(N)=O)cc1 | ? | - | - | - | -

Bioassay records from PubChem.
